# Shown are actives, neighbours in structure and some others; about 19% of the full set was active somewhere.
# HT1080NT lethal – kills 2HG-producing HT-1080-NT fibrosarcoma cells; HT-1080-NT fibrosarcoma viability, CellTiter-Glo ATP luminescence, 48 h; Potency, µM (top dose mostly 46.1 µM), inactives show at the highest dose activity, negative = less viability, actives largely listed as cytotoxic; 360,000 compounds, 1.6% hits;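 note: NT is the 2HG producing partner of a matched IDH1 knockdown line; 0% = DMSO-treated cells and -100% = media-only wells without cells; nearly all actives have a fitted effect of over 55% in size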
#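 HT-1080-NT fibrosarcoma cells (2HG-overproducing), 750 cells/well in RPMI with 5% FBS, dosed after 2 h and incubated 48 h at 37C. CellTiter-Glo luminescence normalized to DMSO and no-cell wells; concentration-response curves fitted and classed.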
# KB-V1 MDR tox – KB-V1 MDR subline cytotoxicity; KB-V1 MDR cells viability, CellTiter-Glo, 72 h; Potency, µM (series often up to 46.1 µM), most hits filed as cytotoxic; 400,000 compounds, 3.4% hits; AID 1347076; note: nearly all actives have a fitted effect of over 60% in size
#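 KB-V1 cells (P-gp-expressing MDR subline of KB-3-1) in phenol-red-free DMEM with 10% FBS were exposed to library compounds over a concentration series for 72 h at 37 degrees C. Viability read by CellTiter-Glo luminescence; concentration-effect curves fitted after normalization.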
# HT1080 IDH1KD tx – toxicity to HT-1080 IDH1 knockdown cells (counter line); AID 686971; Potency, µM (doses to about 46.1 µM), inactives show top-dose activity, negative = toxicity, most hits filed as cytotoxic; 360,000 compounds, 2% hits; HT-1080 IDH1 knockdown viability, ATP luminescence, 48 h;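 note: 0% = DMSO wells and -100% = cell-free medium wells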
#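 Using the IDH1-knockdown HT-1080 line run in the same batch and compound series as the NT line, viability after 48 h at 37 °C was determined by CellTiter-Glo luminescence and expressed as % activity.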
# KB-3-1 tox – KB-3-1 parental cell cytotoxicity | KB-3-1 viability, CellTiter-Glo ATP luminescence, 72 h | Potency, µM (highest dose often 46.1 µM), actives largely listed as cytotoxic | 400,000 compounds, 1.4% hits | AID 1347075; note: nearly all actives have a fitted effect of over 60% in size
#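 Using CellTiter-Glo luminescence, growth of non-resistant KB-3-1 adenocarcinoma cells is assessed 72 h after pin-tool compound addition at 37 °C. Normalized responses across the concentration series yield fitted curves.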
# TDP1 cell CPT – growth inhibition of DT40 Tdp1-/-;hTDP1 cells with camptothecin (screen for TDP1 inhibitors); chicken DT40 Tdp1-/-;hTDP1 cells + 20 nM CPT, ATP luminescence, 48 h; Potency, µM (doses to about 46.2 µM), inactives show at the top dose activity change, negative = growth inhibition, actives largely listed as inhibitors; 420,000 compounds, 12% hits; AID 686979; note: nearly all actives have a fitted effect of over 55% in size
#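 Chicken DT40 Tdp1-/- cells complemented with human TDP1, 400 cells/well, exposed to compounds plus 20 nM camptothecin for at least 48 h at 37 C; viability read as ATP content by CellTiter-Glo luminescence.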
# TDP1 cell noCPT – qHTS for Inhibitors of human tyrosyl-DNA phosphodiesterase 1 (TDP1): qHTS in cells in absence of CPT; Potency, µM (titrated, usually from 46.2 µM), without a hit: at the top dose activity change, negative = growth inhibition, hits mostly inhibitors; 420,000 compounds, 15% hits; DT40 Tdp1-/- hTDP1 cells, no CPT, ATP luminescence, 48 h; note: nearly all actives have a fitted effect of over 55% in size
#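 Chicken DT40 Tdp1-/- cells complemented with human TDP1, screened without camptothecin (DMSO vehicle only), 400 cells/well. Compounds pin-transferred, cells incubated at 37 °C for at least 48 hr. Growth read as ATP-dependent luminescence (CellTiter-Glo, 30 min at RT).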
# * marks the source's active call; other numbers are inactive results; i = inactive; ? = inconclusive; nt = no result given; [ ] = remark or other dose. Calls come from the whole dose curve; as a rule, active = well fitted curve in the direction sought with a large enough effect; inconclusive = small, poorly fitted or top-dose-only effect, or another doubt; inactive = no such curve, though single readings can be large; an effect the other way counts as inactive or inconclusive. Unless noted, % is set by controls: 0 for no effect and ±100 for the full control effect; potency is the fitted concentration of half-maximal effect.
SMILES,HT1080NT lethal,KB-V1 MDR tox,HT1080 IDH1KD tx,KB-3-1 tox,TDP1 cell CPT,TDP1 cell noCPT
CCc1ncc(CN2CCCC(C(=O)Nc3cccc(-c4cccc(C)c4)c3)C2)cn1 (configuration not stated),1.5%,nt,-20.2%,nt,?,?
CC(C(=O)Nc1ccc(OCc2ccccc2)cc1)N1CCCC1 (configuration not stated),-19.4%,i,?,i,14.2%,?
NC(=O)C1=C[C@@H](c2ccc(Br)cc2)C[C@@H](OCc2ccc(CO)cc2)O1,-2.2%,i,0.3%,i,?,?
c1ccc(Cn2nnc3c(N4CCN(Cc5ccc6c(c5)OCO6)CC4)ncnc32)cc1,9.1%[9.24 µM],i,-15.4%,i,?,?
CCN(Cc1ccccc1)S(=O)(=O)c1nc2nc(C)c(C)c(C)n2n1,0.5%,18.4µM*,0.8%,i,-6.4%,-9.8%
CCCCN1CCCCC1(C)C(=O)NCc1cccs1 (configuration not stated),20.0%,i,3.6%,i,-2.4%,3.8%
COc1ccc(-c2cc(-c3ccccc3O)[nH]n2)cc1OC,?,i,?,i,?,18.4µM*
N=c1c2c(-c3ccccc3)c(-c3ccccc3)n(Cc3ccco3)c2ncn1Cc1ccccc1,3.7%,i,-0.3%,i,-26.8%,-9.2%
Cc1ccc(-c2nc(S(=O)(=O)c3ccc(F)cc3)c(N3CCN(c4ccccc4)CC3)o2)cc1,nt,i,nt,i,?,-26.9%
C=CCSc1nnc2nc3c(nn12)c1cc(C)ccc1n3CC=C,-3.8%,i,5.6%,i,16.4µM*,?
O/N=C/c1cn(-c2ccccc2)nc1-c1ccccc1,-16.0%,i,?,i,?,?
Fc1ccc2cnc(-c3ccccc3)c(-c3cccc(C(F)(F)F)c3)c2c1,-13.3%,i,-20.1%,i,16.4µM*,18.4µM*
CC(NC(=O)COC(=O)c1ccc2c(=O)n3c(nc2c1)CCCCC3)c1ccc(F)cc1 (configuration not stated),1.7%,i,6.0%,i,-19.4%,-7.1%
O=C(O)Cc1sc(Nc2ccccc2Cl)nc1-c1ccccc1,nt,?,nt,i,-10.0%,-16.0%
Cc1cc(C(=O)COc2ccccc2[N+](=O)[O-])c(C)n1C1CC1,-25.1%,?,-10.7%,i,23.1µM*,?
COc1ccc(CCNC(=O)c2ccc(Cn3c(=O)c4ccccc4n(Cc4ccccc4Cl)c3=O)cc2)cc1OC,nt,i,nt,i,3.8%,-14.9%
COc1ccc(-n2nnnc2SCC(=O)N2CCOCC2)cc1,-1.5%,i,-0.5%,i,-18.7%,-18.7%
Cn1ncc2c(N3CCN(c4ccccc4Cl)CC3)ncnc21,nt,nt,nt,nt,?,20.6µM*
C/C(Cn1nnc([N+](=O)[O-])n1)=N\NC(=O)c1cccc(Cl)c1,?,i,?,i,16.4µM*,?
Cc1ccc(C(=O)OCC(=O)N2CCNC2=O)c(C)c1,-21.4%,i,-16.0%,i,13.3%,0.2%
O=C(COC(=O)CNC(=O)c1ccco1)NCc1ccc(F)cc1,6.8%,i,6.4%,i,3.4%,13.5%
O=C(OCc1ccccc1)N1CCC2CC1c1c(-c3ccc(C(F)(F)F)cc3)cccc12 (configuration not stated),5.4%,i,5.2%,i,16.4µM*,?
CCOCCn1c(N2CCCN(C)CC2)nc2ccccc21,nt,nt,nt,nt,-6.7%,-20.7%
CCn1c(=O)c2cc(C(=O)N(C)c3ccc(OC)cc3OC)sc2c2ccccc21,-6.0%,?,?,i,?,13µM*
COc1ccccc1C(CNC(=O)C1CC(=O)N(Cc2ccccc2)C1)N1CCCC1 (configuration not stated),-1.2%,i,-2.4%,i,-2.3%,4.61µM*
SMILES,HT1080NT lethal,KB-V1 MDR tox,HT1080 IDH1KD tx,KB-3-1 tox,TDP1 cell CPT,TDP1 cell noCPT
Cc1ccccc1-c1cncnc1N1CCNCC1,nt,nt,nt,nt,5.7%,-7.2%
C=CC(C1=CC(=O)C(OC)=C(OC)C1=O)c1ccccc1 (configuration not stated),nt,nt,nt,nt,0.82µM*,0.731µM*
Cn1c(-c2ccccc2)cc(=NNS(C)(=O)=O)c2cc(S(=O)(=O)O)ccc21,3.4%,i,-0.8%,i,0.1%,-2.6%
O=C(C1CCCN(c2ncnc3c2nc2n3CCCCC2)C1)N1CCN(c2ccc(F)cc2)CC1 (configuration not stated),-21.0%,?,-10.5%,?,?,?
CCSc1oc(-c2ccc(F)cc2)nc1S(=O)(=O)c1ccc(C)cc1,nt,nt,nt,nt,-101.8%,16.4µM*
O=C(NCCN1CCN(c2ccccc2F)CC1)c1cccn2c(=O)c3ccccc3nc12,7.9%,?,6.2%,i,?,16.4µM*
CCN(c1ccccc1)S(=O)(=O)c1ccc(Cl)c(C(=O)N(CC2CCCO2)C2CCS(=O)(=O)C2)c1 (configuration not stated),-6.8%,i,2.1%,i,?,20.6µM*
CCOC(=O)c1ccc(NC(=O)c2ccccc2)cc1,-1.0%,i,-2.5%,i,-14.2%,-14.9%
Cc1ccc2cccc(Oc3ncnc4scc(-c5ccccc5)c34)c2n1,?,?,?,i,?,?
COCCN(CCOC)c1nc(-c2ccc([N+](=O)[O-])cc2)nc2ccccc12,2.7%,i,4.0%,i,0.581µM*,6.51µM*
O=C(COc1ccc2oc3c(c2c1)CCCC3)Nc1ccc(Cl)cc1,nt,i,nt,i,?,?
